Results taken from PubChem BioAssay AID504848 (National Center for Advancing Translational Sciences (NCATS), 2011).
Among all 2,300 compounds or so, about 1,400 (61%) were called active. About 29% were inconclusive and are not listed. The set was probably picked from earlier hits. The list shows a part of the results. Unmarked numbers belong to inactive results. Calls follow the shape of the dose curve; as a rule, active = well fitted inhibition curve with a large enough effect; inconclusive = small, poorly fitted or top-dose-only effect, or effect the other way; inactive = no such curve, though single readings can be large or run the other way.

assay: Confirmation screen for delayed death inhibitors of the malarial parasite plastid, 96 hour incubation; also: nearly all actives have a fitted effect of over 60% in size; conditions: P. falciparum luciferase growth in erythrocytes; series mostly up to 28.7 µM; activity change, negative = inhibition: at the top concentration
Summary of the method: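 Two-generation (96 h, 37 C) exposure of P. falciparum carrying an integrated firefly luciferase reporter in erythrocytes, 0.1% parasitemia and 2% hematocrit final, Albumax-supplemented RPMI. Luminescence decrease measures growth inhibition.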
% is scaled to controls: 0 for no effect and ±100 for the full control effect; potency is read from the fitted curve at half-maximal effect.

Structure (SMILES)	Potency	activity change, negative = inhibition
CCOC(=O)c1cc2c(nc1NC(=S)Nc1ccccc1)CC(C)(C)OC2	12.6 µM (active)	–
Cc1cccc(C)c1NC(=O)C(=O)c1cn(C)c2ccccc12	15.8 µM (active)	–
COc1ccc(OC)c(CCNC(=O)CCn2nc(C)c3c(C)n(-c4ccccc4)nc3c2=O)c1	5.62 µM (active)	–
COCCNC(=O)c1cccc(OC2CCN(Cc3cccc(SC)c3)CC2)c1	12.6 µM (active)	–
CC(C)Cc1ccc(C(=O)Nc2ccc(Cc3ccncc3)cc2)o1	10 µM (active)	–
Cc1ccccc1-c1cc(C(=O)n2cccn2)c2cc(Cl)ccc2n1	–	-12.5%
C=CCN1C(=O)[C@@H]2Cc3c([nH]c4ccccc34)C(c3ccc(O)cc3)N2C1=S (some centres not stated)	12.6 µM (active)	–
COc1cc(C2Oc3ccccc3C=C2[N+](=O)[O-])cc(OC)c1OC (configuration not stated)	12.6 µM (active)	–
O=C(Nc1ccc2c(c1)CCCN2C(=O)c1ccco1)c1cc([N+](=O)[O-])ccc1Cl	14.1 µM (active)	–
CCN(CC)C1=N/C(=C\c2ccc(OC)cc2)C(=O)N1c1ccccc1	12.6 µM (active)	–
Cc1cc(C(C)(C)C)cc(C)c1CCNC(=O)c1c(C)noc1C	10 µM (active)	–
N#Cc1c(SCC(=O)Nc2ccc(C(F)(F)F)cc2)sc2c(O)cc(=O)[nH]c12	0.0891 µM (active)	–
Cc1cc(=O)oc2c3c(cc(OCC(=O)Nc4cccnc4)c12)OC(C)(C)CC3	1.26 µM (active)	–
Cc1ccc(NS(=O)(=O)c2ccc(-c3cnc(C4CC4)o3)cc2)c(C)c1	7.08 µM (active)	–
N#Cc1cccc(NC(=O)Cn2c3[n+](c4ccc(C(F)(F)F)cc42)CCCCC3)c1	0.251 µM (active)	–
O=c1cc(CSc2nc(NCc3ccccc3)c3ccccc3n2)nc2ccc(Cl)cn12	3.55 µM (active)	–
Nc1ccccc1SSc1ccccc1N	7.94 µM (active)	–
CCCCSc1nnc(-c2cc3c(C(F)(F)F)nn(C)c3s2)n1C	10 µM (active)	–
O=C(NC1CCCCC1)C1CCN(c2nnnn2-c2ccccc2)CC1	14.1 µM (active)	–
Cc1cccc(OCC(=O)NNc2c3ccccc3nc3ccccc23)c1	4.47 µM (active)	–
CCOc1ccc(/C=C/C(=O)NCCc2ccc(OC)c(OC)c2)cc1	15.8 µM (active)	–
COc1ccccc1NC(=O)Cc1nnc(SCC(=O)NC2CCCCC2)n1C	–	-14.6%
CCC(=O)c1ccc(OCC(=O)NCC2(N3CCCCC3)CCCCC2)cc1	14.1 µM (active)	–

Structure (SMILES)	Potency	activity change, negative = inhibition
O=C(N[C@@H](Cc1ccccc1)C(=O)CCl)OCc1ccccc1	–	-4.29%
Cc1ccc(CN2CCC(CNS(=O)(=O)c3ccc(-c4ccc(=O)[nH]n4)s3)CC2)cc1	5.01 µM (active)	–
Cn1nc(CC(=O)Nc2ncc(Br)s2)c2ccccc2c1=O	7.94 µM (active)	–
Cc1ccc(Nc2cc(C)c3ccc(O)cc3n2)cc1C	0.126 µM (active)	–
COc1cc(/C=C/C(=O)NC(=O)c2ccccc2O)ccc1OC(C)=O	8.91 µM (active)	–
C[N+]1(CCCCSc2ccc(O)cc2)CCCCC1	4.47 µM (active)	–
O=C(CCl)Nc1ccc(Sc2ccc(NC(=O)CCl)cc2)cc1	2.51 µM (active)	–
CCc1ccc(/C=C/c2c[nH]c3ccccc23)[n+](CC)c1	0.0501 µM (active)	–
O=C(CCNS(=O)(=O)c1cccc2nonc12)NCCc1ccc(Cl)cc1	11.2 µM (active)	–
Cc1cc(=O)n2nc(N3CCC(C(=O)NCc4ccc(Cl)cc4)CC3)sc2n1	10 µM (active)	–
CC(C)N1CCc2c(sc(NC(=S)NC(=O)c3ccccc3)c2C#N)C1	2 µM (active)	–
Cc1[nH]c(C)c(C(=O)/C=C/c2ccc([N+](=O)[O-])cc2)c1C	7.94 µM (active)	–
CC(=O)Nc1sc2c(c1-c1nc3ccccc3s1)CCN(C(C)C)C2	0.316 µM (active)	–
COc1ccccc1-c1cc(C(=O)N/N=C/c2cccs2)c2ccccc2n1	6.31 µM (active)	–
O=C(COc1cccc2ccccc12)Nc1ccc(Cl)cc1C(=O)O	–	2.28%
Cc1cc(Br)ccc1NC(=O)CNC(=O)Cn1ncc(Cl)c(Cl)c1=O	11.2 µM (active)	–
O=C(NCCCN1CCCC1)c1ccc2c(c1)N(Cc1ccccc1F)C(=O)c1ccccc1S2=O (configuration not stated)	11.2 µM (active)	–
CCOc1ccccc1NC(=O)/C(C#N)=C/c1cccnc1	12.6 µM (active)	–
O=C(NCc1ccccn1)c1cc(-c2ccc(-c3ccccc3)cc2)nc2ccccc12	15.8 µM (active)	–
O=S(=O)(c1ccc(F)cc1)N1CCN(c2nc(-c3ccc(F)cc3)cs2)CC1	11.2 µM (active)	–
CCCc1nnc(NC(=O)CCC(=O)N2CCN(Cc3ccc(Cl)cc3)CC2)s1	11.2 µM (active)	–
Fc1cc2nc(-c3ccncc3)[nH]c2cc1F	3.16 µM (active)	–
COc1ccc(CNn2c(-c3ccccc3F)nc3ccccc3c2=O)cc1OC	5.01 µM (active)	–

Structure (SMILES)	Potency	activity change, negative = inhibition
O=C(O)C1CC=CCC1C(=O)Nc1ccc(S(=O)(=O)N2CCCc3ccccc32)cc1 (configuration not stated)	–	-19.2%
Clc1ccc(-c2c[n+](Cc3ccc(Br)cc3)c3n2CCCCC3)cc1	0.0251 µM (active)	–
CCOC(=O)c1cnc2ccccc2c1NCCc1ccc(OC)c(OC)c1	5.01 µM (active)	–
COc1ccccc1-c1cc(C(=O)N/N=C/c2ccc(C)o2)c2ccccc2n1	–	-20.2%
CCOc1cc(/C=C2\COc3ccccc3C2=O)ccc1OCC(=O)N(C)C	12.6 µM (active)	–
COc1cccc(-c2ccc3ncnc(NCc4cccs4)c3c2)c1	5.01 µM (active)	–
CN(C(=O)c1cc([N+](=O)[O-])ccc1NCc1cccnc1)c1ccccc1	11.2 µM (active)	–
CCOC(=O)C1CCCN(C(=O)c2cc3cc4ccc(OC)cc4nc3o2)C1 (configuration not stated)	7.94 µM (active)	–
C=CCn1c(SCc2cc(=O)n3cc(C)ccc3n2)nnc1-c1ccc(F)cc1	8.91 µM (active)	–
Clc1ccc(-c2c[n+](Cc3ccc(Cl)cc3Cl)c3n2CCCCC3)cc1	0.0794 µM (active)	–
O=C(CN1C2=NCCCN2c2ccccc21)c1ccc2c(c1)OCO2	7.08 µM (active)	–
CN1c2ccccc2-c2nc3ccccc3n2C1c1cccs1 (configuration not stated)	4.47 µM (active)	–
O=S1(=O)Nc2c(ccc3cccnc23)-c2ccccc21	1.58 µM (active)	–
O=C(O)CCCN1C(=O)/C(=C\C(Cl)=C\c2ccccc2)SC1=S	5.01 µM (active)	–
COc1ccc2c(c1)c(CC(=O)Nc1nnc(C3CC3)s1)c(C)n2C(=O)c1ccc(Cl)cc1	10 µM (active)	–
O=C(Nc1ccccc1)C1=C[C@@H](C2CCCCC2)C[C@@H](OCc2ccc(CO)cc2)O1	10 µM (active)	–
CCOc1ccccc1OCCC(=O)N1CCN(S(=O)(=O)c2ccccc2[N+](=O)[O-])CC1	11.2 µM (active)	–
CCC(=O)Nc1cccc(C2=NOC3(C2)C[C@@H](C(N)=O)N(C(=O)c2cc([N+](=O)[O-])cc([N+](=O)[O-])c2C)C3)c1 (some centres not stated)	11.2 µM (active)	–
Cc1ccccc1NC(=O)Cc1nnc(SCC(=O)NC2CCCCC2)n1C	–	-11.3%
CCCCCCCCC[n+]1cccc2c3ccccc3ccc21	0.158 µM (active)	–
Cc1cc(Sc2nnc(/N=C/N(C)C)s2)c2ccccc2n1	7.08 µM (active)	–
C=CCN(CC=C)C(=O)C1CCN(S(=O)(=O)c2ccc(N3CCCC3=O)cc2)CC1	5.01 µM (active)	–
O=C(c1ccc(Cl)cc1)C(CN1CCCC1)c1ccccc1 (configuration not stated)	7.08 µM (active)	–

Structure (SMILES)	Potency	activity change, negative = inhibition
CN(C(=O)CN1C(=O)CCSc2ccc(S(=O)(=O)N3CCCC3)cc21)c1ccccc1	7.94 µM (active)	–
CCOc1cccc2sc(NC(=O)CCS(=O)(=O)c3ccccc3)nc12	5.62 µM (active)	–
O=C1C(Cl)=C(NC2CCCCC2)C(=O)N1c1ccc(Cl)cc1	12.6 µM (active)	–
Cc1ccc2[nH]c3c(c2c1)CCCC3NC(=O)CCl (configuration not stated)	4.47 µM (active)	–
CC1CN(c2nc(-c3ccc(Br)cc3)nnc2-c2ccccc2)CC(C)N1 (configuration not stated)	2.82 µM (active)	–
CC(=O)NC(=O)COC(=O)/C=C/c1c(C)nn(Cc2c(Cl)cccc2Cl)c1Cl	–	-64.7%
O=C(COC(=O)C1C2CC3OC(=O)C1C3C2)Nc1ccccc1 (configuration not stated)	–	-15.9%
O=C(/C=C/c1ccncc1)c1ccc(NC(=O)c2ccccc2F)cc1	12.6 µM (active)	–
Cc1ccc(-n2c(-c3ccc(Cl)cc3)c[n+]3c2CCC3)cc1	0.0398 µM (active)	–
CC(=O)c1ccc(N/N=C(/C(N)=O)C2=NC(C)(C)Cc3ccccc32)cc1	6.31 µM (active)	–
CCc1ccc(/C=C2\SC(=S)N(CCCC(=O)Nc3ccccc3C(=O)O)C2=O)cc1	15.8 µM (active)	–
Cc1noc(C)c1C(=O)Nc1nc(-c2ccc(F)cc2)cs1	–	8.57%
Cc1c(/C=N/NC(=O)c2cccs2)c2ccccc2n1Cc1ccccc1Cl	3.16 µM (active)	–
CCS(=O)(=O)c1nc(S(=O)(=O)c2ccc(C)cc2)c(N2CCC3(CC2)OCCO3)s1	10 µM (active)	–
Fc1ccc2nc(Nc3nc4c(F)cc(F)cc4s3)sc2c1	10 µM (active)	–
CC(C)(C)c1cc(C(=O)NNc2cccc(Cl)c2)n(Cc2ccccc2)n1	10 µM (active)	–
CC(C)N(c1ccccc1)c1ccc(NC(=O)CCl)cc1	2.51 µM (active)	–
CCN(CC)S(=O)(=O)c1cccc(NC(=O)c2cc(-c3cccs3)nn2-c2ccccc2)c1	12.6 µM (active)	–
CC1Cc2ccccc2N1CC(=O)Nc1ccc2c(c1)OCCCO2 (configuration not stated)	15.8 µM (active)	–
COc1ccc(Cn2c(O)c(C=Nc3ccc(O)cc3)c3ccccc3c2=O)cc1	7.94 µM (active)	–
Cc1cc(C)c2[nH]c(C(=O)N3CCC(n4nccc4NC(=O)C4CC4)CC3)c(C)c2c1	7.94 µM (active)	–
CCOc1ccc2c(c1)C(N(CCN1CCOCC1)C(=O)Nc1ccccc1)CC(C)(C)O2 (configuration not stated)	10 µM (active)	–
CC[C@]1([C@H]2O[C@@H]([C@@H]3O[C@](O)(CO)[C@@H](C)C[C@H]3C)C[C@H]2C)CC[C@@H]([C@]2(C)CC[C@@]3(C[C@@H](O)[C@@H](C)[C@@H]([C@H](C)[C@H](OC)[C@H](C)C(=O)O)O3)O2)O1	0.112 µM (active)	–
